Laboratory results: PubChem BioAssay AID1159580 (chemical genetic matrix, 2015)
Where “and” joins values, the source holds several entries; their conditions need not be identical. Identical values can stand only once. Screen size: about 5,500 compounds; about 2,000 (36%) were called active. Another 18% or so got no clear call; they are omitted. No stated cut-off is given here; in the data, active means normalized growth mostly below about 0.91 (no sharp cut-off); inconclusive means no clear call, values can overlap the other calls; inactive means mostly above about 0.92. The list shows a part of the results.

Test: chemical genetic growth profiling, strain panel (AID 1159580);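 further: tested at 20 µM; growth read once vehicle control cultures reached saturation at 30 °C; 1 = growth at the plate median or of vehicle wells; lower values mean less growth of the strain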
Details: S. cerevisiae deletion strains, growth OD

Measured: normalized growth

Cc1c(N(C)C)c(=O)n(-c2ccccc2)n1C
inactive: locus YAL013W, strain DEP1, active compounds read low 0.994 | locus YAL021C, strain ccr4, active compounds read low 0.981 | locus YAL026C, strain drs2, active compounds read low 0.977 | locus YAL030W, strain snc1, active compounds read low 0.982 | locus YBL061C, strain skt5, active compounds read low 1 | locus YBR009C, strain hhf1, active compounds read low 0.976 | locus YBR021W, strain FUR4, active compounds read low 1.01 | locus YBR023C, strain chs3, active compounds read low 0.983 | locus YBR171W, strain sec66, active compounds read low 0.987 | locus YBR229C, strain ROT2, active compounds read low 0.978 | locus YBR231C, strain swc5, active compounds read low 0.99 | locus YBR279W, strain paf1, active compounds read low 0.996 | locus YCL011C, strain gbp2, active compounds read low 1.01 | locus YCL016C, strain dcc1, active compounds read low 0.993 | locus YCL029C, strain bik1, active compounds read low 0.972 | locus YCL061C, strain MRC1, active compounds read low 0.979 | locus YCL069W, strain vba3, active compounds read low 1 | locus YCR088W, strain abp1, active compounds read low 1 | locus YDL005C, strain med2, active compounds read low 0.96 | locus YDL035C, strain GPR1, active compounds read low 0.995 | locus YDL040C, strain nat1, active compounds read low 0.991 | locus YDL074C, strain BRE1, active compounds read low 0.984 | locus YDL101C, strain DUN1, active compounds read low 0.983 | locus YDL134C, strain PPH21, active compounds read low 0.997 | locus YDL185W, strain tfp1, active compounds read low 0.962 | locus YDL192W, strain arf1, active compounds read low 0.98 | locus YDR001C, strain nth1, active compounds read low 0.994 | locus YDR069C, strain doa4, active compounds read low 0.971 | locus YDR101C, strain arx1, active compounds read low 0.99 | locus YDR137W, strain rgp1, active compounds read low 0.986 | locus YDR150W, strain NUM1, active compounds read low 0.993 | locus YDR159W, strain sac3, active compounds read low 0.948 | locus YDR162C, strain NBP2, active compounds read low 0.993 | locus YDR195W, strain ref2 0.934 | locus YDR297W, strain sur2, active compounds read low 1 | locus YDR318W, strain mcm21, active compounds read low 0.989 | locus YDR334W, strain swr1, active compounds read low 0.987 | locus YDR335W, strain msn5, active compounds read low 0.993 | locus YDR388W, active compounds read low 0.998 | locus YDR392W, strain spt3, active compounds read low 1 | locus YDR502C, strain sam2, active compounds read low 0.999 | locus YEL003W, strain gim4, active compounds read low 0.997 | locus YEL037C, strain rad23, active compounds read low 0.998 | locus YEL061C, strain CIN8 (second series), active compounds read low 1.01 | locus YEL061C, strain CIN8, active compounds read low 0.996 | locus YER015W, strain faa2, active compounds read low 0.995 | locus YER016W, strain bim1, active compounds read low 0.999 | locus YER110C, active compounds read low 0.981 | locus YER111C, strain swi4, active compounds read low 0.983 | locus YER155C, strain BEM2 (second series), active compounds read low 0.989 | locus YER155C, strain BEM2, active compounds read low 0.995 | locus YER167W, strain BCK2, active compounds read low 0.99 | locus YFR010W, strain ubp6, active compounds read low 0.986 | locus YGL078C, strain dbp3, active compounds read low 0.997 | locus YGL086W, strain mad1, active compounds read low 1 | locus YGL167C, strain pmr1, active compounds read low 0.982 | locus YGL173C, strain kem1, active compounds read low 0.96 | locus YGL227W, strain vid30, active compounds read low 0.984 | locus YGL240W, strain doc1, active compounds read low 0.972 | locus YGL248W, strain PDE1, active compounds read low 0.998 | locus YGL253W, strain hxk2, active compounds read low 1.02 | locus YGR078C, strain PAC10, active compounds read low 0.985 | locus YGR135W, strain pre9, active compounds read low 0.991 | locus YGR229C, strain SMI1, active compounds read low 0.992 | locus YGR252W, strain gcn5, active compounds read low 1.1 | locus YHR013C, strain ard1, active compounds read low 0.964 | locus YHR027C, strain rpn1, active compounds read low 0.996 | locus YHR030C, strain SLT2, active compounds read low 0.976 and 1.04 | locus YHR079C, strain IRE1 (second series), active compounds read low 0.99 | locus YHR079C, strain IRE1, active compounds read low 1.01 | locus YHR094C, strain hxt1, active compounds read low 0.978 | locus YHR129C, strain ARP1, active compounds read low 0.993 | locus YHR142W, strain chs7, active compounds read low 1.02 | locus YHR200W, strain rpn10, active compounds read low 0.999 | locus YIL066C, strain RNR3, active compounds read low 0.992 | locus YIL073C, strain SPO22, active compounds read low 0.923 | locus YIL125W, strain kgd1, active compounds read low 0.99 | locus YIR030C, strain dcg1, active compounds read low 0.99 | locus YJL092W, strain hpr5, active compounds read low 1 | locus YJL095W, strain BCK1 (second series), active compounds read low 0.997 | locus YJL095W, strain BCK1, active compounds read low 0.966 and 1.04 | locus YJL115W, strain asf1, active compounds read low 0.995 | locus YJL129C, strain trk1, active compounds read low 0.983 | locus YJL134W, strain LCB3, active compounds read low 0.997 | locus YJL154C, strain vps35, active compounds read low 0.987 | locus YJL166W, strain qcr8, active compounds read low 0.982 | locus YJL168C, strain set2, active compounds read low 0.99 | locus YJL187C, strain SWE1 (second series), active compounds read low 0.975 | locus YJR043C, strain POL32, active compounds read low 0.986 | locus YJR066W, strain TOR1, active compounds read low 0.972 | locus YJR075W, strain HOC1, active compounds read low 0.997
